Compounds without any hit were thinned out: in the full panel of roughly 83,000, 20% have a hit.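 Single-concentration screen, 48 h exposure, 96-well plates. Endpoint: percent growth. Below 10 = active.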 A number with no mark means an inactive call. Activity calls are given as the source filed them.
Test system: CAKI-1 renal
Assay: NCI-60 one-dose screen, 48 h (100 = growth as untreated, 0 = no growth, -100 = all killed)
Details: 10 µM unless noted

Structure (SMILES)	growth [%]
COc1cc2oc(-c3cccc(NC(=O)c4cccc(Br)c4)c3)cc(=O)c2c(OC)c1OC	51.4
O=C(Nc1nc2ccc(F)cc2s1)c1cccnc1Nc1ccc(Cl)cc1	20.2
Nc1c(C(=O)Nc2ccncc2)sc2nc3c(cc12)CCCCCC3	98
CC1(C)c2[nH]c3ccccc3c2C[C@]2(C)[C@H]3CC=C4[C@@H]5C[C@@](C)(C(N)=O)CC[C@]5(C)CC[C@@]4(C)[C@]3(C)CC[C@@H]12	57.7

Test system: A498 renal
Assay: as above
Details: 10 µM unless noted

Structure (SMILES)	growth
COc1cc(CNS(=O)(=O)c2ccc(C)cc2)ccc1OCc1cn(-c2ccc(Br)cc2)nn1	70.6%
Cc1ccc(Cl)cc1Nc1nc(C(F)(F)F)ccc1C(=O)N/N=C/c1cccnc1	34%
COc1cc2c(c(OC)c1OC)-c1ccc(OC)c(=O)cc1[C@@H](NC(=O)CCl)CC2	-4.98% (active)
Fc1ccc(Nc2nc3nonc3nc2Nc2ccc(I)cc2)cc1	-36.1% (active)
CO[C@H]1/C=C(/C)CCC[C@H](C)[C@H](O)[C@@H](C)C(=O)C(C)(C)[C@@H](O)CC(=O)O[C@@H]1/C(C)=C/c1csc(C)n1	2.04% (active)
COCCn1c(-c2csc(-c3cn(C)c4ccc(OC)cc34)n2)cc2cccnc21	60.8%
CCNc1nc(-c2ccc(Cl)c(OC)c2)c(-c2ccnc(NCCCNS(=O)(=O)c3ccc(Cl)cc3)n2)s1	66.8%
O=C1COCCN1c1ccc(Nc2nc(Cl)nc(OCc3cn(Cc4ccccc4)nn3)n2)cc1	92.2%
N#Cc1c(-c2ccc(Cl)cc2)nc(SCC(=O)NC2=NN=C(c3ccccc3)CS2)[nH]c1=O	97.6%
Cc1cc2c(O)c(-c3cccc(Cl)c3)c3sc(=O)oc3c2cc1C	9.01% (active)
CC1=C(CCC(C)N(C)Cc2ccc(OCCCN3CCCC3)cc2)C(C)(C)CCC1 (centres undefined)	57.2%
N#Cc1cccc(-c2c(-c3ccc4ccccc4c3)oc3ccccc3c2=O)c1	43.4%
Cc1nc2sc(C(=O)Nc3ccccc3)c(N)c2cc1C(=O)c1ccccc1	-3.88% (active)
O=C(O)CNC1=C(Cl)C(=O)c2ccccc2C1=O	102%
CCCCCC(=O)OCC(=O)O[C@@H]1C[C@]2(C(C)C)O[C@@]1(C)[C@@H]1CC[C@@H](C)[C@H]1[C@@H]2OC(=O)/C=C/c1ccccc1	-88.6% (active)
CN1C(=O)/C(=C/c2ccc(C(=O)Nc3ncc(Cc4ccc(Cl)cc4)s3)cc2)SC1=S	39.9%
C#CCOc1ccc2ncnc(Nc3cccc(NC(=O)C=C)c3)c2c1	47.7%
CN(CCOc1ccc(C#N)cc1)CCOc1ccc(C#N)cc1	12.7%
CCOC(=O)c1c(NC(=O)c2ccc(C(C)C)cc2)sc2c(CN(C)C)c(O)ccc12	41.5%
COC(=O)c1c2c(c[n+]([O-])c1C)C(=O)C(NCc1ccccc1)=CC2=O	-4.89% (active)

Structure (SMILES)	growth
Nc1ncnc2c1N=C(c1ccc3c(c1)OCO3)CC(c1ccc([N+](=O)[O-])cc1)N2 (centres undefined)	67.3%
N#C/C(=C/c1ccc([N+](=O)[O-])cc1)n1nnc2cc(F)c(F)cc21	75.3%
CCN1CCN(c2cc(C(=O)Nc3nc(-c4cc(OC)c(OC)c(OC)c4)cs3)cc(C(F)(F)F)c2)CC1	73.5%
CN1CCN(c2ccc(C(=O)Nc3cccc(C#Cc4cccc5[nH]nc(N)c45)c3)cc2C(F)(F)F)CC1	5.93% (active)
CN1CCN(c2ccc(NC(=O)c3cncnc3Nc3ccc(OCc4ccccn4)c(Cl)c3)cc2)CC1	67.2%
c1ccc(CNc2c3ccccc3nc3ccccc23)cc1	16.6%
C/C(=N\NC(=O)c1ccccc1O)c1cccc(/C(C)=N/NC(=O)c2ccccc2O)n1	71.9%
N#Cc1c(NC(=O)c2ccccc2)sc2c1CCC(=O)C2	78.3%
CCO/C=N/C1=C(C#N)C(c2ccc(OC)cc2)c2sc3c(F)cccc3c2O1 (centres undefined)	21.7%
O=C(CI)NC1Oc2ccccc2-c2oc(=O)c(-c3ccccc3)cc21 (centres undefined)	82.1%
Brc1ccc2[nH]cc(-c3nonc3-c3c[nH]c4ccccc34)c2c1	43%
Fc1ccc2[nH]cc(-c3nonc3-c3c[nH]c4ccc(Br)cc34)c2c1	24.9%
N#CC1C=CN(CC(N)=O)c2ccc3cccnc3c21 (centres undefined)	85.9%
CCOC(=O)CSc1ncnc2c1c(-c1ccccc1)c(-c1ccccc1)n2-c1ccc(C)cc1	75.2%
O=C(Cn1c2c(c3ccccc31)CCCC2)Nc1ccc(-c2nc3ccccc3s2)cc1	94%
CC(C)=CCC[C@](C)(O)[C@H]1CC[C@]2(C)[C@@H]1CC[C@@H]1[C@@]3(C)Cc4nccnc4C(C)(C)[C@@H]3CC[C@]12C	91.4%
COc1cc2oc(-c3cccc(NC(=O)c4cccc(Br)c4)c3)cc(=O)c2c(OC)c1OC	46.6%
O=C(Nc1nc2ccc(F)cc2s1)c1cccnc1Nc1ccc(Cl)cc1	17.9%
Nc1c(C(=O)Nc2ccncc2)sc2nc3c(cc12)CCCCCC3	54.8%
CC1(C)c2[nH]c3ccccc3c2C[C@]2(C)[C@H]3CC=C4[C@@H]5C[C@@](C)(C(N)=O)CC[C@]5(C)CC[C@@]4(C)[C@]3(C)CC[C@@H]12	67.9%
